Holding throughout (assay): PBM; 200 nM protein, PBS
Settings in all cases: dsDNA, one strand shown

For experiment [1], the target named is T1, VENTX (Homo sapiens, UniProt O95231 78-163, R121Q).
T1 sequence: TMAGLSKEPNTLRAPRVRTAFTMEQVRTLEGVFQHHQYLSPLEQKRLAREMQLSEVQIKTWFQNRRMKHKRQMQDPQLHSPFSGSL

Experiment [2] concerns the target T2, VENTX (Homo sapiens, UniProt O95231 78-163, Y115F).
T2 sequence: T1 sequence with Y38F, Q44R

In experiment [3] the target is T3, PAX4 (Homo sapiens, UniProt O43316 9-242, R200K).
T3 sequence: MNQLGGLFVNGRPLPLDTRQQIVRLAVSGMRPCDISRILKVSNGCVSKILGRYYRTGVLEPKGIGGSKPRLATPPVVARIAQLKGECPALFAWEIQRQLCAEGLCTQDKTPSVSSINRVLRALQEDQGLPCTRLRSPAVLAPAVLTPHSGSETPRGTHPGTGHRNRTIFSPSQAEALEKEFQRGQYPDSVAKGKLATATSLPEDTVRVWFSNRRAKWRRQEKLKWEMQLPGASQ

For experiment [4], the target named is T4, PAX4 (Homo sapiens, UniProt O43316 9-242).
T4 sequence: T3 sequence with K192R

Experiment [5] concerns the target ALX3 (Homo sapiens, UniProt O95076 139-225, N203Q).
The target of experiment [6] is T5, PAX4 (Homo sapiens, UniProt O43316 9-242, R200Q).
T5 sequence: T3 sequence with K192Q

The target in experiment [7] is T6, PAX4 (Homo sapiens, UniProt O43316 9-242, F177V).
T6 sequence: T3 sequence with F169V, K192R

The target of experiment [8] is ALX3 (Homo sapiens, UniProt O95076 139-225).
ALX3 (Homo sapiens, UniProt O95076 139-225), sequence (O95076 139-225): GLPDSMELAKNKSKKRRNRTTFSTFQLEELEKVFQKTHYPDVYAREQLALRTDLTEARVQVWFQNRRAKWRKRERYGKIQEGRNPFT
The target of experiment [9] is T7, PAX4 (Homo sapiens, UniProt O43316 9-242, F177Y).
T7 sequence: T3 sequence with F169Y, K192R

Experiment [10] concerns the target ALX3 (Homo sapiens, UniProt O95076 139-225, L168V).
Experiment [11] deals with T8, PAX4 (Homo sapiens, UniProt O43316 9-242, R227W).
T8 sequence: T3 sequence with K192R, R219W

The target of experiment [12] is ALX3 (Homo sapiens, UniProt O95076 139-225, N203S).
ALX3 (Homo sapiens, UniProt O95076 139-225, N203S), sequence (O95076 139-225 N203S): as the sequence (O95076 139-225) above, with N65S counted along it
A further experiment addresses MSX2 (Homo sapiens, UniProt P35548 130-214).
Experiment [13] addresses HOXA2 (Homo sapiens, UniProt O43364 129-215, R185T).
Experiment [14] has as its target HOXA2 (Homo sapiens, UniProt O43364 129-215, R185K).
The target of experiment [15] is HOXA2 (Homo sapiens, UniProt O43364 129-215, Y150S).
HOXA2 (Homo sapiens, UniProt O43364 129-215, Y150S), sequence (O43364 129-215 Y150S): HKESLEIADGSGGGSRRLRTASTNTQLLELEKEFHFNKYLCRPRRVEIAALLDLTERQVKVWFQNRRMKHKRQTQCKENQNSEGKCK
The target in experiment [16] is HOXA2 (Homo sapiens, UniProt O43364 129-215).
HOXA2 (Homo sapiens, UniProt O43364 129-215), sequence (O43364 129-215): as the sequence (O43364 129-215 Y150S) above, with S22Y counted along it
For experiment [17], the target named is HOXA7 (Homo sapiens, UniProt P31268 116-202).
HOXA7 (Homo sapiens, UniProt P31268 116-202), sequence (P31268 116-202): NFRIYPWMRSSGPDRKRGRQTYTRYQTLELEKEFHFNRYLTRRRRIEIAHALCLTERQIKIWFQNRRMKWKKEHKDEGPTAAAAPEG
The target of experiment [18] is HOXA7 (Homo sapiens, UniProt P31268 116-202, W177C).
HOXA7 (Homo sapiens, UniProt P31268 116-202, W177C), sequence (P31268 116-202 W177C): as the sequence (P31268 116-202) above, with W62C counted along it

Residue numbers refer to the chain shown, from its start.

MSX2, sequence (P35548 130-214): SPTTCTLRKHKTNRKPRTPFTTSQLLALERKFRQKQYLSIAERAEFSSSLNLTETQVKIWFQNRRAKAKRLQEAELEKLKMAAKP
ALX3 (Homo sapiens, UniProt O95076 139-225, N203Q), sequence (O95076 139-225 N203Q): as the sequence (O95076 139-225) above, with N65Q counted along it
ALX3 (Homo sapiens, UniProt O95076 139-225, L168V), sequence (O95076 139-225 L168V): as the sequence (O95076 139-225) above, with L30V counted along it
HOXA2 (Homo sapiens, UniProt O43364 129-215, R185T), sequence (O43364 129-215 R185T): as the sequence (O43364 129-215 Y150S) above, with S22Y, R57T counted along it
HOXA2 (Homo sapiens, UniProt O43364 129-215, R185K), sequence (O43364 129-215 R185K): as the sequence (O43364 129-215 Y150S) above, with S22Y, R57K counted along it

In the case of GTCCTGCA, the binding signal with VENTX [1] was 8.28 upbm affinity estimate (log intensity, higher = more binding, comparable within an allelic series); in the experiment with VENTX [2], 8.13 upbm affinity estimate (log intensity, higher = more binding, comparable within an allelic series).

On to GCCAGCGA, for which the binding signal with VENTX [1] is 8.16 upbm affinity estimate (log intensity, higher = more binding, comparable within an allelic series); in the experiment with VENTX [2], 8.18 upbm affinity estimate (log intensity, higher = more binding, comparable within an allelic series).

In the case of AATTAACC, the binding signal is 11.6 upbm affinity estimate (log intensity, higher = more binding, comparable within an allelic series) in the experiment with PAX4 [3]; 12.1 upbm affinity estimate (log intensity, higher = more binding, comparable within an allelic series) with PAX4 [4]; 8.33 upbm affinity estimate (log intensity, higher = more binding, comparable within an allelic series) with ALX3 [5]; 11.9 upbm affinity estimate (log intensity, higher = more binding, comparable within an allelic series) with PAX4 [6]; 10.4 upbm affinity estimate (log intensity, higher = more binding, comparable within an allelic series) with PAX4 [7]; 12.3 upbm affinity estimate (log intensity, higher = more binding, comparable within an allelic series) with ALX3 [8]. The binding signal with PAX4 [9] was 10.8 upbm affinity estimate (log intensity, higher = more binding, comparable within an allelic series); with ALX3 [10], 9.89 upbm affinity estimate (log intensity, higher = more binding, comparable within an allelic series); with PAX4 [11], 10.8 upbm affinity estimate (log intensity, higher = more binding, comparable within an allelic series); with ALX3 [12], 8.5 upbm affinity estimate (log intensity, higher = more binding, comparable within an allelic series).

As to AATTATCG, the binding signal with ALX3 [5] is 8.39 upbm affinity estimate (log intensity, higher = more binding, comparable within an allelic series); in the experiment with MSX2, 13.4 upbm affinity estimate (log intensity, higher = more binding, comparable within an allelic series); in the experiment with ALX3 [8] it was 12.3 upbm affinity estimate (log intensity, higher = more binding, comparable within an allelic series); with ALX3 [10], 9.82 upbm affinity estimate (log intensity, higher = more binding, comparable within an allelic series); with ALX3 [12], 8.5 upbm affinity estimate (log intensity, higher = more binding, comparable within an allelic series).

For CAGGCCGG, the binding signal is 7.05 upbm affinity estimate (log intensity, higher = more binding, comparable within an allelic series) with HOXA2 [13]; 10.1 upbm affinity estimate (log intensity, higher = more binding, comparable within an allelic series) with HOXA2 [14]; 10.3 upbm affinity estimate (log intensity, higher = more binding, comparable within an allelic series) in the experiment with HOXA2 [15]; 7.13 upbm affinity estimate (log intensity, higher = more binding, comparable within an allelic series) in the experiment with HOXA2 [16].

AATTATCA: the binding signal is 13.3 upbm affinity estimate (log intensity, higher = more binding, comparable within an allelic series) with MSX2; 10.9 upbm affinity estimate (log intensity, higher = more binding, comparable within an allelic series) with PAX4 [9]; 9.73 upbm affinity estimate (log intensity, higher = more binding, comparable within an allelic series) in the experiment with ALX3 [10].

As to GAACCCCC, the binding signal with HOXA2 [13] was 7.12 upbm affinity estimate (log intensity, higher = more binding, comparable within an allelic series); with HOXA2 [14], 10 upbm affinity estimate (log intensity, higher = more binding, comparable within an allelic series); with MSX2, 9.41 upbm affinity estimate (log intensity, higher = more binding, comparable within an allelic series); with HOXA2 [15], 10.3 upbm affinity estimate (log intensity, higher = more binding, comparable within an allelic series); with HOXA2 [16] it was 7.05 upbm affinity estimate (log intensity, higher = more binding, comparable within an allelic series).

For the sequence AATTATCT, the binding signal with PAX4 [3] is 11.7 upbm affinity estimate (log intensity, higher = more binding, comparable within an allelic series); with PAX4 [4], 12.2 upbm affinity estimate (log intensity, higher = more binding, comparable within an allelic series); in the experiment with ALX3 [5] it was 8.49 upbm affinity estimate (log intensity, higher = more binding, comparable within an allelic series); in the experiment with PAX4 [6], 11.9 upbm affinity estimate (log intensity, higher = more binding, comparable within an allelic series); with PAX4 [7] it was 10.5 upbm affinity estimate (log intensity, higher = more binding, comparable within an allelic series); with MSX2, 13.5 upbm affinity estimate (log intensity, higher = more binding, comparable within an allelic series). Besides, the binding signal is 12.4 upbm affinity estimate (log intensity, higher = more binding, comparable within an allelic series) in the experiment with ALX3 [8]; 11 upbm affinity estimate (log intensity, higher = more binding, comparable within an allelic series) with PAX4 [9]; 9.85 upbm affinity estimate (log intensity, higher = more binding, comparable within an allelic series) with ALX3 [10]; 10.9 upbm affinity estimate (log intensity, higher = more binding, comparable within an allelic series) with PAX4 [11]; 8.6 upbm affinity estimate (log intensity, higher = more binding, comparable within an allelic series) with ALX3 [12].

As to CCGAGGCC, the binding signal with HOXA2 [13] is 7.28 upbm affinity estimate (log intensity, higher = more binding, comparable within an allelic series); with HOXA2 [14], 10.4 upbm affinity estimate (log intensity, higher = more binding, comparable within an allelic series); with HOXA2 [15], 10.4 upbm affinity estimate (log intensity, higher = more binding, comparable within an allelic series); in the experiment with HOXA2 [16], 7.27 upbm affinity estimate (log intensity, higher = more binding, comparable within an allelic series).

For GCCGGCGA, the binding signal with PAX4 [3] is 9.18 upbm affinity estimate (log intensity, higher = more binding, comparable within an allelic series); in the experiment with PAX4 [4], 9.12 upbm affinity estimate (log intensity, higher = more binding, comparable within an allelic series); in the experiment with PAX4 [6], 9.11 upbm affinity estimate (log intensity, higher = more binding, comparable within an allelic series); with PAX4 [7], 9.13 upbm affinity estimate (log intensity, higher = more binding, comparable within an allelic series); in the experiment with PAX4 [9] it was 9.03 upbm affinity estimate (log intensity, higher = more binding, comparable within an allelic series); with PAX4 [11] it was 9.19 upbm affinity estimate (log intensity, higher = more binding, comparable within an allelic series).

On to TAATTGTA, for which the binding signal was 8.59 upbm affinity estimate (log intensity, higher = more binding, comparable within an allelic series) in the experiment with ALX3 [5]; 10.5 upbm affinity estimate (log intensity, higher = more binding, comparable within an allelic series) with PAX4 [7]; 13.6 upbm affinity estimate (log intensity, higher = more binding, comparable within an allelic series) with MSX2; 8.7 upbm affinity estimate (log intensity, higher = more binding, comparable within an allelic series) with ALX3 [12].

With AAGCTGGC, the binding signal with HOXA7 [17] was 8.32 upbm affinity estimate (log intensity, higher = more binding, comparable within an allelic series); with HOXA7 [18] it was 8.3 upbm affinity estimate (log intensity, higher = more binding, comparable within an allelic series).

Source of the values: PMC11006913.
